Several values for one entry are separate records, joined by “and”; a condition that tells them apart may be missing. Equal entries are not always repeated. Records with an inconclusive call do not appear. Some structures have more than one record in an assay (separate samples or runs), and their calls can disagree. Activity calls are given as the source filed them. The calls were made as follows, unless noted: active = hit-call score of the fitted dose curve at least 0.9, where 1 is the maximum; inconclusive = response in the unintended direction; inactive = score below 0.9.
Experiments:
[1] = target: human Peroxisome Proliferator-activated Receptor alpha (PPARa), PPARA (gene 5465) (UniProt Q07869); experiment: ATG_PPARa_TRANS: Attagene TRANS-FACTORIAL HepG2 Assay for human Peroxisome Proliferator-activated Receptor alpha (PPARa) (AID 2283001);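 as to AC50: potency for gain of reporter signal over DMSO so agonist or activator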
Chain of human Peroxisome Proliferator-activated Receptor alpha (PPARa), PPARA (gene 5465) (Q07869 whole entry, looked up, the tested form may be a part): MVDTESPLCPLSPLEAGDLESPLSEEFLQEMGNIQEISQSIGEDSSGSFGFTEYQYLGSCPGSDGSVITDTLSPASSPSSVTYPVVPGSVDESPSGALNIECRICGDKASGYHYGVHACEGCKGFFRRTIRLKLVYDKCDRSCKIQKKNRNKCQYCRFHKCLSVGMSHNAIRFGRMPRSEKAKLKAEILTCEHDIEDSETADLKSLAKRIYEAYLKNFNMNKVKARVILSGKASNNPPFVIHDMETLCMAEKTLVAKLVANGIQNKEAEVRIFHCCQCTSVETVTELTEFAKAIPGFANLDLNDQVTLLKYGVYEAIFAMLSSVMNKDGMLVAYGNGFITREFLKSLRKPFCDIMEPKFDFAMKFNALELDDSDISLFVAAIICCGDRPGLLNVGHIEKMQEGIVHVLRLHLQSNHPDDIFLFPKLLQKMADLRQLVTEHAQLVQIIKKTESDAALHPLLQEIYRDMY
Method in brief: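 Exposure: 24 h, transiently transfected HepG2 cells. Endpoint: GAL4-UAS reporter mRNA, RT-PCR with capillary electrophoresis fluorescence. Baseline: DMSO; increases fitted.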

[2] = target: human Peroxisome Proliferator-activated Receptor delta (PPARd), PPARD (gene 5467) (UniProt Q03181); experiment: ATG_PPARd_TRANS: Attagene TRANS-FACTORIAL HepG2 Assay for human Peroxisome Proliferator-activated Receptor delta (PPARd) (AID 2283002)
Chain of human Peroxisome Proliferator-activated Receptor delta (PPARd), PPARD (gene 5467) (Q03181 whole entry, looked up, the tested form may be a part): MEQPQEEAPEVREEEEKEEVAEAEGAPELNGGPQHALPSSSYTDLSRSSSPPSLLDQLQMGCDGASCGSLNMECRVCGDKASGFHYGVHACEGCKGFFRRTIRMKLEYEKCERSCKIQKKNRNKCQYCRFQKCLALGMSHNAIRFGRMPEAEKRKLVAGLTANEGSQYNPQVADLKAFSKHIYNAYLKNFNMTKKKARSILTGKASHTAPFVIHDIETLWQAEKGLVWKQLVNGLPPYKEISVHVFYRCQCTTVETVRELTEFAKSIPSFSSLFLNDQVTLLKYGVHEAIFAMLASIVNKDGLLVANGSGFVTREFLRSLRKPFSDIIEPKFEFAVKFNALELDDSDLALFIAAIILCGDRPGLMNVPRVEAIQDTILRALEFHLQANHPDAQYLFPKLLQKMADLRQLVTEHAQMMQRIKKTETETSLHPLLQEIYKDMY
Method in brief: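 HepG2 cells transiently transfected with multiplexed GAL4-UAS reporter units and exogenous chimeric NR-Gal4 proteins; 24 h compound exposure. Reporter mRNA measured by RT-PCR, 6-FAM labelling, HpaI digestion and capillary electrophoresis; gain of signal versus DMSO.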

[3] = read-out: Intercellular Adhesion Molecule 1 (ICAM1), ICAM1 (gene 3383); experiment: BSK_3C_ICAM1: BioMAP Diversity Plus: 3C Assay for Intercellular Adhesion Molecule 1 (ICAM1) Biomarker Activity (AID 2283003; active = hit-call score of the fitted dose curve at least 0.9, where 1 is the maximum; inactive = score below 0.9); settings: primary human endothelial cells (HUVEC); actives raise or lower the signal
Method in brief: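 ELISA read-out of ICAM-1; HUVEC (primary human), 3C system, 24 h post-dosing; bidirectional fit vs DMSO baseline.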

[4] = target: human Retinoic Acid Receptor beta (RARb), RARB (gene 5915) (UniProt P10826); experiment: ATG_RARb_TRANS: Attagene TRANS-FACTORIAL HepG2 Assay for human Retinoic Acid Receptor beta (AID 2283004)
Chain of human Retinoic Acid Receptor beta (RARb), RARB (gene 5915) (P10826 whole entry, looked up, the tested form may be a part): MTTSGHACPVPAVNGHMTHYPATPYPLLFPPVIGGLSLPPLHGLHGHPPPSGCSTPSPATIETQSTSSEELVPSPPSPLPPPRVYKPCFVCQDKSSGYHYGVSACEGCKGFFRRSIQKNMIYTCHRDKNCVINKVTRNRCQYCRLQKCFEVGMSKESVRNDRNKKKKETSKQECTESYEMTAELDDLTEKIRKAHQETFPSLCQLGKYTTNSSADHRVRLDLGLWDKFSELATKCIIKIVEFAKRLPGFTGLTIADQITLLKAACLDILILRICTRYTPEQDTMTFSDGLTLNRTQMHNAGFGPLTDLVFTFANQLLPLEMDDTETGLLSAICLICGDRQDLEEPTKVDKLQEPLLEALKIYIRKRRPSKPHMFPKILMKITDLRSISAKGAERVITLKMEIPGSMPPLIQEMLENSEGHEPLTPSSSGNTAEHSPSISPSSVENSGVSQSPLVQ
Method in brief: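 Induction of reporter mRNA from a chimeric RARb-Gal4 construct was measured by RT-PCR, FAM labelling, HpaI digestion and capillary electrophoresis. Measurements followed 24 h compound treatment of transiently transfected human HepG2 liver cells, with DMSO as baseline.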

[5] = target: Retinoic acid receptor alpha (Homo sapiens) (UniProt P10276); experiment: ATG_RARa_TRANS: Attagene TRANS-FACTORIAL HepG2 Assay for human Retinoic Acid Receptor alpha (RARa) (AID 2283005)
Chain of Retinoic acid receptor alpha (Homo sapiens) (P10276 whole entry, looked up, the tested form may be a part): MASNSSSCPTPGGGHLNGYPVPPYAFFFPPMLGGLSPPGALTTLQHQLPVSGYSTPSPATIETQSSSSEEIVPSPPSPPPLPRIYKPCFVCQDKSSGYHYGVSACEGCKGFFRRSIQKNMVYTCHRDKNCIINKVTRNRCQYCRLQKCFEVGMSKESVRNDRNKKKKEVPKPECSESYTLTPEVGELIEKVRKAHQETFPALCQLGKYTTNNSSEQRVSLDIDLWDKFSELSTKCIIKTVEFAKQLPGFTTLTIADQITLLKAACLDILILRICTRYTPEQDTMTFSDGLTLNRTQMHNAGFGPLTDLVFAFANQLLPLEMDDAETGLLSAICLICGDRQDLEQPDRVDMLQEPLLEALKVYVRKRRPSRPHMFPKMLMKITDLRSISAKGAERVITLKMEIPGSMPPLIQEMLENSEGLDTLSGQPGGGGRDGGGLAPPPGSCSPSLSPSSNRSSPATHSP
Method in brief: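 HepG2 cells transiently transfected with multiple reporter units expressing chimeric RARα-GAL4 fusion, with GAL4-UAS-driven reporters. After 24 h compound exposure, reporter mRNA induction quantified by RT-PCR and capillary electrophoresis with fluorescent labeling; gain-of-signal fitted relative to DMSO control.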

[6] = BSK_3C_Proliferation: Cell Proliferation Assessment in the BioMAP Diversity Plus: 3C Assay (AID 2283006; active = hit-call score of the fitted dose curve at least 0.9, where 1 is the maximum; inactive = score below 0.9;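 as to AC50: potency may reflect either rise or fall in cell number versus DMSO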); settings: primary human endothelial cells (HUVEC)
Method in brief: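 HUVEC, sub-confluent; 48 h chemical exposure; 10% TCA fix, 0.1% SRB stain, A560 total protein. Gain or loss of signal fitted both directions vs DMSO control.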

[7] = target: Peroxisome proliferator-activated receptor gamma (Homo sapiens) (UniProt P37231); experiment: ATG_PPARg_TRANS: Attagene TRANS-FACTORIAL HepG2 Assay for human Peroxisome Proliferator-activated Receptor-gamma (PPARg) (AID 2283007)
Method in brief: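 Liver-derived HepG2 cells expressing an exogenous NR-Gal4 chimera alongside GAL4-UAS reporter genes; 24 h exposure. Fluorescence of reporter RT-PCR products, separated by capillary electrophoresis, gives mRNA induction relative to DMSO.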

[8] = target: human Retinoic Acid Receptor gamma (RARg), RARG (gene 5916) (UniProt P13631); experiment: ATG_RARg_TRANS: Attagene TRANS-FACTORIAL HepG2 Assay for human Retinoic Acid Receptor gamma (RARg) (AID 2283009);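 as to AC50: AC50 is for reporter induction above DMSO meaning RARg activation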
Chain of human Retinoic Acid Receptor gamma (RARg), RARG (gene 5916) (P13631 whole entry, looked up, the tested form may be a part): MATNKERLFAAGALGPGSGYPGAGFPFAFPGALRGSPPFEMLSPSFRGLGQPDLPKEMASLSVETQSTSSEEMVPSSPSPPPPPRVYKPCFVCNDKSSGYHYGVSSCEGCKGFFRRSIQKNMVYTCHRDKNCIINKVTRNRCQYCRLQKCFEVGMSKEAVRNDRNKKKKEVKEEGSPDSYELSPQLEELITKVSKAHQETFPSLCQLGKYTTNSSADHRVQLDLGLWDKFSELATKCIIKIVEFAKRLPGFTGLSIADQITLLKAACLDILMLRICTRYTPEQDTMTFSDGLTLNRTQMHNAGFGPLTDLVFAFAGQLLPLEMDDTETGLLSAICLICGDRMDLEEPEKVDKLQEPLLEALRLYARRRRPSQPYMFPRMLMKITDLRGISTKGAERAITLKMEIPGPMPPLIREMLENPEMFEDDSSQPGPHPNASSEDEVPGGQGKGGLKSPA
Method in brief: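 Readout: reporter transcript levels via RT-PCR, 6-FAM primer-extension labelling, HpaI digestion and capillary electrophoresis. Cells: HepG2 carrying transfected RARg-GAL4 chimera plus UAS reporter set. Dosing 24 h; DMSO negative control.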

[9] = target: human RAR-related Orphan Receptor beta (RORb), RORB (gene 6096) (UniProt Q92753); experiment: ATG_RORb_TRANS: Attagene TRANS-FACTORIAL HepG2 Assay for human RAR-related Orphan Receptor beta (RORb) (AID 2283010);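 as to AC50: potency for increased reporter mRNA meaning activation of RORb-Gal4 chimera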
Chain of human RAR-related Orphan Receptor beta (RORb), RORB (gene 6096) (Q92753 whole entry, looked up, the tested form may be a part): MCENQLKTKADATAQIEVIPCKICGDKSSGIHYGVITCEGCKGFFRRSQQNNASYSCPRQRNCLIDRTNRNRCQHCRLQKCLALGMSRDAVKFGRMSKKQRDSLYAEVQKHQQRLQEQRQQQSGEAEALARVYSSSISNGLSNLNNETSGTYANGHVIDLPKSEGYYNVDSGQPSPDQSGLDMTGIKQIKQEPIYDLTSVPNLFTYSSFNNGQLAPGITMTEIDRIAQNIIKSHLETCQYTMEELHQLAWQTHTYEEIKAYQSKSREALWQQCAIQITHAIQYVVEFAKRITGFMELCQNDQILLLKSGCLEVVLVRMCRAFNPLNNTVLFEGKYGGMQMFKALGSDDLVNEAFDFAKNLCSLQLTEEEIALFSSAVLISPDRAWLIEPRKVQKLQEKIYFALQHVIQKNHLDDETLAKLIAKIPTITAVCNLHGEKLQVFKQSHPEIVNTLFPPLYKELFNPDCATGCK
Method in brief: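 HepG2, transient MRTU transfection (GAL4-UAS reporters, exogenous NR-Gal4 chimeras); 24 h compound exposure; total RNA → RT-PCR → 6-FAM primer extension → HpaI digest → CE fluorescence. Positive direction vs DMSO baseline.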

[10] = target: human RAR-related Orphan Receptor gamma (RORg), RORC (gene 6097) (UniProt P51449); experiment: ATG_RORg_TRANS: Attagene TRANS-FACTORIAL HepG2 Assay for human RAR-related Orphan Receptor gamma (RORg) (AID 2283011)
Method in brief: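 Reporter transcripts from a transfected RORg-GAL4 chimera in HepG2 cells were quantified 24 h after dosing by RT-PCR, 6-FAM labelling, HpaI digestion and capillary electrophoresis; increases over DMSO baseline were fitted.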

[11] = target: Retinoic acid receptor RXR-alpha (Homo sapiens) (UniProt P19793); experiment: ATG_RXRa_TRANS: Attagene TRANS-FACTORIAL HepG2 Assay for human Retinoid X Receptor alpha (RXRa) (AID 2283012)
Chain of Retinoic acid receptor RXR-alpha (Homo sapiens) (P19793 whole entry, looked up, the tested form may be a part): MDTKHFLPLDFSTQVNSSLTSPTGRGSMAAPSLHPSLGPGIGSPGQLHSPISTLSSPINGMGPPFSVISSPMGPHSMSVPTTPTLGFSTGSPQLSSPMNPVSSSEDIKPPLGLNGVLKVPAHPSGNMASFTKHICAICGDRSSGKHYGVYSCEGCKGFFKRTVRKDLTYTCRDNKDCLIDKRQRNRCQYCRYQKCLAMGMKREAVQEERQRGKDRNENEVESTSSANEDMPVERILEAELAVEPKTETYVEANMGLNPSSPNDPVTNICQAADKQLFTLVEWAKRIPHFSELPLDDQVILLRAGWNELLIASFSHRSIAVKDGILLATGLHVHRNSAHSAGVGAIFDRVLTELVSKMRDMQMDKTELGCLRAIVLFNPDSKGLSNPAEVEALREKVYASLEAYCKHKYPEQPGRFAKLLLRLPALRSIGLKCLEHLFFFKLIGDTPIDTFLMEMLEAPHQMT
Method in brief: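 Read-out: fluorescent reporter-transcript fragments quantified by capillary electrophoresis after RT-PCR. Transiently transfected HepG2 cells carrying GAL4-UAS reporters and NR-GAL4 chimeras were exposed to chemical for 24 h; activity scored as increase over DMSO.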

[12] = target: human Retinoid X Receptor beta (RXRb), RXRB (gene 6257) (UniProt P28702); experiment: ATG_RXRb_TRANS: Attagene TRANS-FACTORIAL HepG2 Assay for human Retinoid X Receptor beta (RXRb) (AID 2283013)
Method in brief: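 Read-out: reporter mRNA induction via RT-PCR plus capillary electrophoresis fluorescence, analysed as signal increase relative to DMSO. Cells were human HepG2, transiently transfected with GAL4-UAS reporter constructs and chimeric receptor-Gal4 fusions, dosed for 24 h.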

[13] = target: human Thyroid Receptor alpha (THRa1), THRA (gene 7067) (UniProt P10827); experiment: ATG_THRa1_TRANS: Attagene TRANS-FACTORIAL HepG2 Assay for human Thyroid Receptor alpha (THRa1) (AID 2283014)
Chain of human Thyroid Receptor alpha (THRa1), THRA (gene 7067) (P10827 whole entry, looked up, the tested form may be a part): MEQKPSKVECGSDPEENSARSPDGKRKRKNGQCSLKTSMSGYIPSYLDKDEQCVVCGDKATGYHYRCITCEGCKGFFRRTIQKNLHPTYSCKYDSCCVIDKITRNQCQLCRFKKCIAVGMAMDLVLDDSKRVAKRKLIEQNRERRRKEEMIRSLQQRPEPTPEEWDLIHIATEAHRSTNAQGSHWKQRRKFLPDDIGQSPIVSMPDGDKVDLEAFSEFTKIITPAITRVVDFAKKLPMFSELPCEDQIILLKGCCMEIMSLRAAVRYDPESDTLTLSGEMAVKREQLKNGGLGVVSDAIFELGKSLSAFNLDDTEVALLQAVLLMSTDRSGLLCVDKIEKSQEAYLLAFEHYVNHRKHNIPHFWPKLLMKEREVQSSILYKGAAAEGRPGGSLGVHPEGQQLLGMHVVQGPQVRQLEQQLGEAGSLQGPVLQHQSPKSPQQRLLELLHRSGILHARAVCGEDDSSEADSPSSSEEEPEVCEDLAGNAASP
Method in brief: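 Transcripts from GAL4-UAS-driven reporters, measured after 24 h compound exposure by RT-PCR plus capillary electrophoresis of 6-FAM-labeled fragments, were fitted for gain of signal relative to DMSO. Cells: transiently transfected HepG2 expressing NR-Gal4 chimeras.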

[14] = read-out: E-selectin (Homo sapiens) (UniProt P16581); experiment: BSK_3C_Eselectin: BioMAP Diversity Plus: 3C Assay for Eselectin Biomarker Activity (AID 2283015; active = hit-call score of the fitted dose curve at least 0.9, where 1 is the maximum; inactive = score below 0.9); settings: primary human endothelial cells (HUVEC); actives raise or lower the signal
Method in brief: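 E-selectin ELISA readout, fitted bidirectionally relative to DMSO, taken 24 h post-dosing in HUVEC cultures of the 3C system. Overt cytotoxicity tracked with sulforhodamine B staining of parallel wells.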

[15] = read-out: Interleukin-1 alpha (IL1a), IL1A (gene 3552); experiment: BSK_BE3C_IL1a: BioMAP Diversity Plus: BE3C Assay for Interleukin-1 alpha (IL1a) Biomarker Activity (AID 2283016; active = hit-call score of the fitted dose curve at least 0.9, where 1 is the maximum; inactive = score below 0.9); settings: primary human bronchial epithelial cells; actives raise or lower the signal
Method in brief: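 ELISA read-out of IL-1a from human lung bronchial epithelial primary cells, 24 h post-dose. Gain or loss of signal fitted relative to DMSO negative control.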

[16] = read-out: Monocyte Chemoattractant Protein-1 (MCP1), CCL2 (gene 6347); experiment: BSK_3C_MCP1: BioMAP Diversity Plus: 3C Assay for Monocyte Chemoattractant Protein-1 (MCP1) Biomarker Activity (AID 2283017; active = hit-call score of the fitted dose curve at least 0.9, where 1 is the maximum; inactive = score below 0.9); settings: primary human endothelial cells (HUVEC); actives raise or lower the signal
Method in brief: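 MCP-1 was measured by ELISA 24 h after dosing in primary HUVEC 3C cultures and fitted in both directions relative to DMSO; cytotoxicity was checked by SRB total-protein staining in parallel wells.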

[17] = read-out: Monocyte Chemoattractant Protein-1 (MCP1), CCL2 (gene 6347); experiment: BSK_4H_MCP1: BioMAP Diversity Plus: 4H Assay for Monocyte Chemoattractant Protein-1 (MCP1) Biomarker Activity (AID 2283018; active = hit-call score of the fitted dose curve at least 0.9, where 1 is the maximum; inactive = score below 0.9); settings: primary human endothelial cells (HUVEC); actives raise or lower the signal
Method in brief: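 HUVEC primary cells, 24 h post-dose, MCP-1 by ELISA. Gain or loss of signal fitted bidirectionally vs DMSO baseline. Cytotoxicity: SRB stain (0.1% after 10% TCA fixation), read 560 nm, parallel cultures.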

[18] = read-out: Human Leukocyte Antigen - DR isotype (HLADR), HLA-DRA (gene 3122); experiment: BSK_3C_HLADR: BioMAP Diversity Plus: 3C Assay for Human Leukocyte Antigen - DR isotype (HLADR) Biomarker Activity (AID 2283019; active = hit-call score of the fitted dose curve at least 0.9, where 1 is the maximum; inactive = score below 0.9); settings: primary human endothelial cells (HUVEC); actives raise or lower the signal
Method in brief: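 Bidirectional fitting against DMSO was applied to the HLA-DR ELISA signal from human umbilical vein endothelial cells, 24 h post-dose. Cytotoxicity came from parallel SRB total-protein staining; 3C proliferation was counted by SRB at 48 h.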

[19] = read-out: Interleukin-8 (IL8), CXCL8 (gene 3576); experiment: BSK_3C_IL8: BioMAP Diversity Plus: 3C Assay for Interleukin-8 (IL8) Biomarker Activity (AID 2283020; active = hit-call score of the fitted dose curve at least 0.9, where 1 is the maximum; inactive = score below 0.9); settings: primary human endothelial cells (HUVEC); actives raise or lower the signal
Method in brief: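 HUVEC, 3C stimulation; 24 h compound exposure; IL-8 read by ELISA; gain or loss of signal fitted relative to DMSO control.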

[20] = target: Nuclear receptor subfamily 1 group I member 2 (Homo sapiens) (UniProt O75469); experiment: ATG_PXR_TRANS: Attagene TRANS-FACTORIAL HepG2 Assay for human Pregnane X Receptor (PXR) (AID 2283008)
Chain of Nuclear receptor subfamily 1 group I member 2 (Homo sapiens) (O75469 whole entry, looked up, the tested form may be a part): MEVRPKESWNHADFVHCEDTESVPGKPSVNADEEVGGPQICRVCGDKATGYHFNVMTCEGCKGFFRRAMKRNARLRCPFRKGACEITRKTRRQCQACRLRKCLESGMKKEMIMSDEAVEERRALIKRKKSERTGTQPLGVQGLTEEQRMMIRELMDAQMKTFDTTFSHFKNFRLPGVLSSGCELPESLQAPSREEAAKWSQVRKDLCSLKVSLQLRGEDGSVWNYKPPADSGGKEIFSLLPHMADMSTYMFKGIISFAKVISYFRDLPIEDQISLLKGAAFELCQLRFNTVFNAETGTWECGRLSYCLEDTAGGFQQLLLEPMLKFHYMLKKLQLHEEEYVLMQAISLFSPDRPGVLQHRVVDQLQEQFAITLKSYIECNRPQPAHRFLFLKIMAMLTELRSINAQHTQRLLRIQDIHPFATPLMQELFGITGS
Method in brief: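 Multiplexed TRANS reporter panel in HepG2; this component tracks PXR-Gal4-driven reporter mRNA after 24 h dosing, measured by RT-PCR with capillary electrophoresis fluorescence, fitted against DMSO.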

Measured: AC50

Chain of E-selectin (Homo sapiens) (P16581 whole entry, looked up): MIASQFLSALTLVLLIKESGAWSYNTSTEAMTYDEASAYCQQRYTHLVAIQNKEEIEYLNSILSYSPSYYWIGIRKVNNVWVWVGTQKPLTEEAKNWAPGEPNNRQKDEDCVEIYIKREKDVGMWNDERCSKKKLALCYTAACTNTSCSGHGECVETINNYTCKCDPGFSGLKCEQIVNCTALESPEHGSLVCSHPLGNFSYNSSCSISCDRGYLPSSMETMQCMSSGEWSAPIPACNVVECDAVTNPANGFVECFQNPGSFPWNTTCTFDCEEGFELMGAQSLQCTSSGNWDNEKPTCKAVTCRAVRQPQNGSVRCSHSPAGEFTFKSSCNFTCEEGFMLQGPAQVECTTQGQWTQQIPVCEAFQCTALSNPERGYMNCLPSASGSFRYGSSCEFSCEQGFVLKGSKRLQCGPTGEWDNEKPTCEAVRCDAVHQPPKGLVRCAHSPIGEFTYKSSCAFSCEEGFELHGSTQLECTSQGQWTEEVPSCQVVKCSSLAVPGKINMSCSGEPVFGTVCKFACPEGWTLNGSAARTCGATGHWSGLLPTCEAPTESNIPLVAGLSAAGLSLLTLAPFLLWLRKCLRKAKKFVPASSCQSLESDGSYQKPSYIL

O=C(O)C(F)(F)C(F)(F)C(F)(F)C(F)(F)C(F)(F)C(F)(F)F
inactive: [2] | [3] | [4] | [5] | [6] | [7] | [8] | [9] | [10] | [11] | [12] | [13] | [14] | [15] | [16] | [17] | [18] | [19]
active: [1] 18.2 µM and 20.7 µM | [7] 65.4 µM and 72.5 µM | [12] 51.7 µM and 56.5 µM | [19] 13.9 µM

COP(=S)(OC)Oc1cc(Cl)c(Cl)cc1Cl
active: [1] 100 µM | [6] 20 µM | [7] 54.8 µM | [12] 68.2 µM | [18] 27.4 µM
not listed: [5] | [9] | [10] | [14] | [20]
inactive: all other assays above

O=C(Cc1ccccc1)c1ccccc1
inactive: [1] | [2] | [4] | [5] | [8] | [11] | [12]
active: [20] 27.8 µM

Oc1cccc2cccnc12
active: [6] 4.78 µM | [15] 5.35 µM
not listed: [4] | [5] | [8] | [10] | [12] | [14] | [18]
inactive: all other assays above

Nc1ccc(-c2ccc(N)c(Cl)c2)cc1Cl
active: [6] 1.84 µM | [7] 11.9 µM | [20] 13.2 µM | [12] 11.2 µM
inactive: [1] | [3] | [9] | [11] | [14] | [15] | [16] | [17] | [19]

CCC(C)(C)c1ccc(O)c(C(C)(C)CC)c1
inactive: [4] | [5]
active: [1] 55.2 µM | [2] 52 µM | [3] 12.4 µM | [6] 8.85 µM | [7] 33.4 µM | [20] 12.6 µM | [8] 27.4 µM | [9] 27.3 µM | [11] 33.4 µM | [12] 9.09 µM | [13] 45.8 µM | [14] 10.4 µM | [15] 32.5 µM | [16] 9.92 µM | [17] 11.1 µM | [19] 8.88 µM

c1ccc(N=NNc2ccccc2)cc1
active: [7] 65.7 µM | [20] 33.6 µM | [13] 134 µM
inactive: [1] | [2] | [8] | [11]

COc1ccc(C=O)cc1
inactive: [1] | [2] | [7] | [9] | [10] | [11]
